Data reported in the supplement of paper PMC10849652.
Targets with a hit are over-represented here; the source holds about 7,900 in all. About 0.6% of all pairs of compound and target were hits.

compound: C1=CC=C(C=C1)C2=NC(=C(N2)C3=CC=NC=C3)C4=CC(=C(C=C4)Cl)O; assay: log2 fold change, soluble protein after heating vs DMSO (PISA); higher = thermal stabilisation; K562 cells, 10 uM, 30 min; active = over 0.2 and 3.5 SD of the protein, either way, in both replicates (recomputed)
Method in brief: (§1)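 Soluble protein was quantified by TMTpro 16plex LC-MS/MS after channel sums were equalised. It was obtained as the supernatant after 21,000xg for 90 min from pooled aliquots of K562 cells (2×10^6 cells/mL, 10 μM compound, 30 min) heated for 3 min across 48°C-58°C and extracted in PBS with 0.5% NP-40 at 4°C. Thermal stability values are relative to control samples and come from duplicates. They are given as log2 fold changes.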

Chain of UniProt Q8N6R0 (Q8N6R0 whole entry, looked up): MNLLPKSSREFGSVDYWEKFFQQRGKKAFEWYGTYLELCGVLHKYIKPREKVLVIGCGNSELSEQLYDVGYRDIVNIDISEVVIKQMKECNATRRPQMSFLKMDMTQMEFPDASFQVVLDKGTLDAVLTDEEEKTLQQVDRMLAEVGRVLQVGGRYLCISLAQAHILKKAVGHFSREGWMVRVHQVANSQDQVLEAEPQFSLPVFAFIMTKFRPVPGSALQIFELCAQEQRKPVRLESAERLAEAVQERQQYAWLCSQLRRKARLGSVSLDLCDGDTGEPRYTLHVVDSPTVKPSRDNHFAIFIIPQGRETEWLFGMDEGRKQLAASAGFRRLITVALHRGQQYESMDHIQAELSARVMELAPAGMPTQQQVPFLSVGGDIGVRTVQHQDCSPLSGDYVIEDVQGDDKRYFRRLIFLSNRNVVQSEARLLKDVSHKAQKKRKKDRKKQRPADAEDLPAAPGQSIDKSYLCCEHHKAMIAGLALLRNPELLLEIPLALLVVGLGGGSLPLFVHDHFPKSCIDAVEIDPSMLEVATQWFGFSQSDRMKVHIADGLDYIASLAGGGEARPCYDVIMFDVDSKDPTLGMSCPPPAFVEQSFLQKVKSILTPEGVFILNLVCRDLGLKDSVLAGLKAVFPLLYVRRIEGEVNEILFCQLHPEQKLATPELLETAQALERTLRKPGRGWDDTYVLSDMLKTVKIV
Chain of UniProt Q9NX74 (Q9NX74 whole entry, looked up): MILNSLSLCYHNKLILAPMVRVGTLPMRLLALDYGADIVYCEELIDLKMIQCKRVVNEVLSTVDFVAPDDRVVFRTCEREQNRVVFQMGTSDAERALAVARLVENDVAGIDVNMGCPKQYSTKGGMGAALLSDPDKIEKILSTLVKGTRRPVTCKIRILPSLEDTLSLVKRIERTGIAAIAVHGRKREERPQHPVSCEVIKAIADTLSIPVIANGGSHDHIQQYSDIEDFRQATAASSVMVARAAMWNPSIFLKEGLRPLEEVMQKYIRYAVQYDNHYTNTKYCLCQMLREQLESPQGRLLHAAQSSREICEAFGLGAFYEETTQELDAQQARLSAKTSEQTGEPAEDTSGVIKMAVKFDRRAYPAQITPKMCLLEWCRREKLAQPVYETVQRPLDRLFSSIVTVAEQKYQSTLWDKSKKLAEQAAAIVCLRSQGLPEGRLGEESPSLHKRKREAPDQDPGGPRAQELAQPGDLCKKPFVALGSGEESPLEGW
Chain of UniProt Q9H773 (Q9H773 whole entry, looked up): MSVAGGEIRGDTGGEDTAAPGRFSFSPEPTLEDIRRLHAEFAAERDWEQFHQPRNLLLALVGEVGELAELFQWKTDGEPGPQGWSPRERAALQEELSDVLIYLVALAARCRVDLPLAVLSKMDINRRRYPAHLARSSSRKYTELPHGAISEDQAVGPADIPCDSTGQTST
Chain of UniProt Q9H467 (Q9H467 whole entry, looked up): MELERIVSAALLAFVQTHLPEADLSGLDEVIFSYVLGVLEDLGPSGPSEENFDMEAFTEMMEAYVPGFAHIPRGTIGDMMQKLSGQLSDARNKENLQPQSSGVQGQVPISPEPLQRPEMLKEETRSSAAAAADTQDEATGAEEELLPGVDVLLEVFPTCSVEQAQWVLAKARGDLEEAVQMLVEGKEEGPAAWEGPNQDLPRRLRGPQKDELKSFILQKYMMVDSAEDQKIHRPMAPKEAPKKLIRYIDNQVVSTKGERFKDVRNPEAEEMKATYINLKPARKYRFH
Chain of UniProt Q5QJE6 (Q5QJE6 whole entry, looked up): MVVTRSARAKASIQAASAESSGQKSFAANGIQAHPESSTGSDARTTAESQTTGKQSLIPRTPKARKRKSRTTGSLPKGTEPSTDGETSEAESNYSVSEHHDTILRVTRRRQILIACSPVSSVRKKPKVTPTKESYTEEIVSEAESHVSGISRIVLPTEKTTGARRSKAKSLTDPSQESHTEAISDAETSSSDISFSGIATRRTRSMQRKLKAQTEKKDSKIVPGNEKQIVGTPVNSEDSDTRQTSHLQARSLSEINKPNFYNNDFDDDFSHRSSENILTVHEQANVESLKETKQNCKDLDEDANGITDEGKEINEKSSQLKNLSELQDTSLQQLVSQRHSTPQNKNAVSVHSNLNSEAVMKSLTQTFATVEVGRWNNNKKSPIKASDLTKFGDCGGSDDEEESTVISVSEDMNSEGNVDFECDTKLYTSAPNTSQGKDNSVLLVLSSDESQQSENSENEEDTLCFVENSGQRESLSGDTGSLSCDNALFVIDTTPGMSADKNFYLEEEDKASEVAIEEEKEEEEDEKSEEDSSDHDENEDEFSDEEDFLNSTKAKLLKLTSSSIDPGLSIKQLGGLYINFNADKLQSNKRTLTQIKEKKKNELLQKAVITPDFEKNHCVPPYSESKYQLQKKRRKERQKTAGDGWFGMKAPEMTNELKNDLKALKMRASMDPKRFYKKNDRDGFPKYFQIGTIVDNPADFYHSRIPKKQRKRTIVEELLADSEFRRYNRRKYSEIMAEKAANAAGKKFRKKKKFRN
Chain of UniProt Q0VG06 (Q0VG06 whole entry, looked up): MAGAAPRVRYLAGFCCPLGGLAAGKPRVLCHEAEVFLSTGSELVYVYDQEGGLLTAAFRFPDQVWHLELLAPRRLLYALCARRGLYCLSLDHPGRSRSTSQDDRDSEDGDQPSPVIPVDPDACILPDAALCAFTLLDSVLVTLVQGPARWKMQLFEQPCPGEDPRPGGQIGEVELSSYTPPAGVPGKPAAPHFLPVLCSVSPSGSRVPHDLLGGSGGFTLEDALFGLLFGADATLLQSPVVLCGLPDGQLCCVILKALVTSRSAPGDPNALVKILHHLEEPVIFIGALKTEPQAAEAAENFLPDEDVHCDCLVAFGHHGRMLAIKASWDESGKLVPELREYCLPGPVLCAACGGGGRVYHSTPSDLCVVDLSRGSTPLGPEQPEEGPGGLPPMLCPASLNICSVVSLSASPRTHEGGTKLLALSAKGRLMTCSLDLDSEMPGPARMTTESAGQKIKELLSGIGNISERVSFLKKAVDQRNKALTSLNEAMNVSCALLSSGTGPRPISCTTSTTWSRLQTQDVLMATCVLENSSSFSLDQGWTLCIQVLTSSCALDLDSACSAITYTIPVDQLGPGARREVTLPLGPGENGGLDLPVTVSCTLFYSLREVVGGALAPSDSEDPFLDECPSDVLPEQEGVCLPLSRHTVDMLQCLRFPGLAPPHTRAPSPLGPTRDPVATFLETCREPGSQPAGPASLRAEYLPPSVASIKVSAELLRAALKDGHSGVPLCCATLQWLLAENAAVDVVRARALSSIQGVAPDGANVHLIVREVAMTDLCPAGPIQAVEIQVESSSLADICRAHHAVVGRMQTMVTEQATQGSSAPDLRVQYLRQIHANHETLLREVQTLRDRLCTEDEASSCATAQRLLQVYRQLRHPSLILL
Chain of UniProt Q96KP1 (Q96KP1 whole entry, looked up): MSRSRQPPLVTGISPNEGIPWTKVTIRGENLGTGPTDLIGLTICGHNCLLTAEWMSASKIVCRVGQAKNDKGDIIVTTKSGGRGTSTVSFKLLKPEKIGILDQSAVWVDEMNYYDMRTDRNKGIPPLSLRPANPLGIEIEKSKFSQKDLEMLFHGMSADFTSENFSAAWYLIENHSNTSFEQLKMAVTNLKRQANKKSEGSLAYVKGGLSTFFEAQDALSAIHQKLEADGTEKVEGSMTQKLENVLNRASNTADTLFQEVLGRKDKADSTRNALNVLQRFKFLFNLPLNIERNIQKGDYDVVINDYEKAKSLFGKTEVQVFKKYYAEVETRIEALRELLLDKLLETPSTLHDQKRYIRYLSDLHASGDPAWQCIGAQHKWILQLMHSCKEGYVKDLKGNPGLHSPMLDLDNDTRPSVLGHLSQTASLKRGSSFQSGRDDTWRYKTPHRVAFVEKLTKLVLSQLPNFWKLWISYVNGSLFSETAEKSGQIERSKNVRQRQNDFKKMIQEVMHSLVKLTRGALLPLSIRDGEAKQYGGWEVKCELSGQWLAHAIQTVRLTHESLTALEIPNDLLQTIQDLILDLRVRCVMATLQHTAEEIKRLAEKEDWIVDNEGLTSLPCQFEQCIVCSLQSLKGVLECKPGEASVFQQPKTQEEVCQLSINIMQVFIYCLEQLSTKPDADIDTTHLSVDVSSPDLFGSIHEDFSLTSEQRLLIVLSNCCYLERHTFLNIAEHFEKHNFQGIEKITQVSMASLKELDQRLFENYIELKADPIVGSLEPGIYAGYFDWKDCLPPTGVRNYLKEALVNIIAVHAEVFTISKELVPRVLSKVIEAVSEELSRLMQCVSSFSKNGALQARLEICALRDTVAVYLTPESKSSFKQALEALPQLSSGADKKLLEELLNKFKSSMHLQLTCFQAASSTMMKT
Chain of UniProt P11182 (P11182 whole entry, looked up): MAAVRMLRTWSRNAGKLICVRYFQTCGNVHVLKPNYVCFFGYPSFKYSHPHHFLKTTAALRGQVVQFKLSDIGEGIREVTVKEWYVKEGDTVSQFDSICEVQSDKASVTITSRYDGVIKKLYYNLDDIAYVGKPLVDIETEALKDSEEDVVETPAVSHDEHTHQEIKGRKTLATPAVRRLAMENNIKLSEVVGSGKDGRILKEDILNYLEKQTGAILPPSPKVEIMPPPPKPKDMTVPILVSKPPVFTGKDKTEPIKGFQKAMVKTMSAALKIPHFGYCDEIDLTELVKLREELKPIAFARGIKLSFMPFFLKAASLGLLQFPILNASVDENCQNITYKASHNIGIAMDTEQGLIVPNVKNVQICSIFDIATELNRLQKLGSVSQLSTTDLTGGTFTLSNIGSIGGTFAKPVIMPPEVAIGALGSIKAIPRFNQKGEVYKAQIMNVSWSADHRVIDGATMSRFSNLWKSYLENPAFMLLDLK
Chain of UniProt P29692 (P29692 whole entry, looked up): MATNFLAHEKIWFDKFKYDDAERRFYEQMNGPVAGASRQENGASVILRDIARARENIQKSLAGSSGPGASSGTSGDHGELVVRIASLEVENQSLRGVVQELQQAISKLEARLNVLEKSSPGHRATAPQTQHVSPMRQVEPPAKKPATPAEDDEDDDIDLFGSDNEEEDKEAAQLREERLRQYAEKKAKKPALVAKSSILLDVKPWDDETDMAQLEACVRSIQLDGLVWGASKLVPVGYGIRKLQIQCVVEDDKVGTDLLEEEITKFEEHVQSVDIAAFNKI

log2 fold change, active:
ECH1 (UniProt Q13011) 0.541

log2 fold change, inactive:
EOGT (UniProt Q5NDL2) -0.032
CUEDC2 (UniProt Q9H467) -0.074
DDX5 (UniProt P17844) 0.059
EIF4E2 (UniProt O60573) -0.111
ERLIN1 (UniProt O75477) -0.006
EEF1AKNMT (UniProt Q8N6R0) 0.091
EIF4A1 (UniProt P60842) 0.007
DCTPP1 (UniProt Q9H773) 0.194
DNAJB12 (UniProt Q9NXW2) 0.006
DDX4 (UniProt Q9NQI0) -0.305
EXOC2 (UniProt Q96KP1) -0.013
DMAC1 (UniProt Q96GE9) -0.04
EEA1 (UniProt Q15075) -0.046
DDX46 (UniProt Q7L014) -0.023
CYP51A1 (UniProt Q16850) -0.096
DCTN1 isoform 4 (UniProt Q14203) -0.023
CWC27 (UniProt Q6UX04) 0.041
DNAJC19 (UniProt Q96DA6) 0.052
DUS2 (UniProt Q9NX74) -0.009
DBT (UniProt P11182) 0.099
FAAP100 (UniProt Q0VG06) -0.024
FAM207A (UniProt Q9NSI2) -0.027
EEF1D isoform 2 (UniProt P29692) -0.03
DNAH11 (UniProt Q96DT5) -0.28
DAB2 (UniProt P98082) 0.002
DYNC1LI2 (UniProt O43237) -0.061
DNAJC7 (UniProt Q99615) 0.013
DLD (UniProt P09622) 0.032
DCAF10 (UniProt Q5QP82) -0.077
DCAF6 isoform 3 (UniProt Q58WW2) 0.008
FAM122A (UniProt Q96E09) -0.019
FAM83D (UniProt Q9H4H8) 0.086
DNAJB1 (UniProt P25685) 0.024
DNTTIP2 (UniProt Q5QJE6) -0.069
CTSL (UniProt P07711) -0.002
CTSV (UniProt O60911) 0.024
EDC3 (UniProt Q96F86) -0.024
EIF3J (UniProt O75822) 0.101

compound: C1=CC=C2C(=C1)C3=NNC4=CC=CC(=C43)C2=O; assay: as above
Method in brief: as §1

log2 fold change, active:
ECH1 (UniProt Q13011) 0.361

log2 fold change, inactive:
EOGT (UniProt Q5NDL2) 0.032
CUEDC2 (UniProt Q9H467) 0.008
DDX5 (UniProt P17844) -0.032
EIF4E2 (UniProt O60573) -0.009
ERLIN1 (UniProt O75477) -0.047
EEF1AKNMT (UniProt Q8N6R0) 0.058
EIF4A1 (UniProt P60842) 0.035
DCTPP1 (UniProt Q9H773) 0.012
DNAJB12 (UniProt Q9NXW2) -0.064
DDX4 (UniProt Q9NQI0) 0.006
EXOC2 (UniProt Q96KP1) 0.054
DMAC1 (UniProt Q96GE9) -0.021
EEA1 (UniProt Q15075) -0.031
DDX46 (UniProt Q7L014) -0.022
CYP51A1 (UniProt Q16850) 0.089
DCTN1 isoform 4 (UniProt Q14203) 0.05
CWC27 (UniProt Q6UX04) -0.102
DNAJC19 (UniProt Q96DA6) -0.022
DUS2 (UniProt Q9NX74) -0.123
DBT (UniProt P11182) -0.01
FAAP100 (UniProt Q0VG06) 0.023
FAM207A (UniProt Q9NSI2) 0.006
EEF1D isoform 2 (UniProt P29692) 0.021
DNAH11 (UniProt Q96DT5) -0.001
DAB2 (UniProt P98082) 0.019
DYNC1LI2 (UniProt O43237) 0.049
DNAJC7 (UniProt Q99615) 0.023
DLD (UniProt P09622) -0.018
DCAF10 (UniProt Q5QP82) -0.013
DCAF6 isoform 3 (UniProt Q58WW2) -0.036
FAM122A (UniProt Q96E09) 0.03
FAM83D (UniProt Q9H4H8) 0.059
DNAJB1 (UniProt P25685) -0.025
DNTTIP2 (UniProt Q5QJE6) -0.269
CTSL (UniProt P07711) -0.041
CTSV (UniProt O60911) 0.023
EDC3 (UniProt Q96F86) -0.057
EIF3J (UniProt O75822) 0.021
